For orientation: AC50 means the concentration at which the activity in the assay is half-maximal.

Active and inactive are the calls of the source. Rule for the calls: active = hit-call score of the fitted dose curve at least 0.9, where 1 is the maximum; inactive = score below 0.9.

The test can be described thus: APR_HepG2_MitoticArrest_72hr: Apredica 72-hour HepG2 Assay for Mitotic Arrest (AID 2282918). The settings on record: high-content imaging, actives raise or lower the signal. As to the method:
APR_HepG2_72hr is a cell-based, multiplexed-readout assay that uses HepG2, a human liver cell line, with measurements taken at 72 hours after chemical dosing in a 384-well plate.APR_HepG2_MitoticArrest_72hr is one of 10 assay component(s) measured or calculated from the APR_HepG2_72hr assay. It is designed to make measurements of cell phenotype, a form of morphology reporter, as detected with fluorescence intensity signals by HCS Fluorescent Imaging technology.Data from the assay component APR_HepG2_MitoticArrest_72hr was analyzed into 1 assay endpoint. This assay endpoint, APR_HepG2_MitoticArrest_72hr, was analyzed with bidirectional fitting relative to DMSO as the negative control and baseline of activity. Using a type of morphology reporter, measures of protein for gain or loss-of-signal activity can be used to understand the signaling at the pathway-level as they relate to the gene . Furthermore, this assay endpoint can be referred to as a primary readout, because this assay has produced multiple assay endpoints where this one serves a signaling function. To generalize the intended target to other relatable targets, this assay endpoint is annotated to the cell cycle intended target family, where the subfamily is arrest.
Cells were treated with dimethyl sulfoxide (DMSO) as a solvent control at a final concentration of 0.5% v/v or with compounds in DMSO with a resulting final DMSO concentration of 0.5% v/v. Compound treatment was done at concentrations of 0.39, 0.78, 1.56, 3.12, 6.24, 12.5, 25, 50, 100, and 200 uM in duplicate on each plate. Cells were treated with compounds for 1, 24, or 72 hr. Carbonyl […] m-chloro-phenylhydrazone (CCCP) and taxol were used as positive controls for mitochondrial function and cytoskeletal stability, respectively; DMSO served as the negative control for this experiment. Cells were fixed by the direct addition of 50 uL formaldehyde in Hank's Balanced Salt Solution (HBSS) to a final concentration of 3.7%. After incubation in the fixation medium for 30 min at room temperature (293-298 K), cells were rinsed twice with HBSS and treated with cell permeabilization buffer (16 uL of 0.5% Triton X-100) for 10 min at room temperature (293-298 K) before labeling. For mitochondrial membrane potential and mitochondrial measurements, pre-fixed cells were incubated with 50 uL of MitoTracker Red CMXRos (Invitrogen) at a concentration of 250 nM for 30 min before fixation. In the remaining cases, post-fixed cells were labeled by incubation with a multiplexed mixture of primary antibodies in HBSS for 60 min at room temperature (293-298 K) to detect immunoreactivity of c-Jun (1:500), phospho-histone H3 (1:100), phospho-histone H2A.x (1:200), p53 (1:400), alpha-tubulin (1:200) and Hoechst 33342 (2 ug/mL). Cells were labeled for multiplexed imaging on two separate plates: a) Hoechst 33342, MitoTracker Red, phospho-histone H3, and alpha-tubulin, and b) Hoechst 33342, phospho-histone H2A.x, and c-Jun. A final rinse with HBSS (50 uL) was performed before analysis. The primary and secondary antibodies for the proteins were phospho-histone H3 (rabbit anti-phospho-histone H3 and FITC-donkey anti-rabbit IgG), phospho-histone H2A.x (mouse anti-phospho-histone H2A.x and FITC-donkey anti-mouse IgG), c-Jun (rabbit anti-phospho-c-Jun and Cy3-donkey anti-rabbit IgG), p53 (sheep anti-p53 and Cy5-donkey anti-sheep IgG), alpha-tubulin (mouse anti-alpha-tubulin and Cy5-donkey anti-mouse IgG). These antibodies are available as the CellCiphr HepG2 assay kit (Millipore).Digital images of each well were captured using a Cellomics ArrayScan VTI (Thermo Scientific Cellomics) (0.8 NA objective, 0.63x optical coupler, and XF-93 filter set) at 20x magnification. The images were acquired using the autofocus feature of the ArrayScan instrument, which entails the following steps. First, the camera focuses on channel 1 (Hoechst 33342), where nuclei are identified. Second, a Z offset of 1 um is used for capturing mitochondria (MitoTracker Red). […]
`CC1=C2C[C@H]3[C@@H](CC=C4C[C@@H](O)CC[C@@]43C)[C@@H]2CC[C@]12O[C@@H]1C[C@H](C)CN[C@H]1[C@H]2C`: the concentration at half-maximal activity (AC50) was 16.5 µM (active).

On to `CO/C=C(/C(=O)OC)c1ccccc1COc1cccc(C(F)(F)F)n1`, for which the AC50 was 29.1 µM (active).

As for `NS(=O)(=O)C(F)(F)C(F)(F)C(F)(F)C(F)(F)C(F)(F)C(F)(F)C(F)(F)C(F)(F)F`, the AC50 was 77.9 µM (active).

Turning to `O=S(=O)(O)C(F)(F)C(F)(F)C(F)(F)C(F)(F)F`, the call was inactive.

For the compound `CC(c1ccc(O)cc1)(c1ccc(O)cc1)c1ccc(O)cc1`, the AC50 was 105 µM (active).

Consider `COc1ccc(O)c(C(C)(C)C)c1`, for which the call was inactive.

Consider `CCCCCCOC(=O)c1ccccc1C(=O)OCCCCCC`, for which the result was inactive.

Take `Cc1cc2c3c(c1)C(c1ccccc1)=N[C@@H](NC(=O)c1ccncc1)C(=O)N3CC2`: the call was inactive.

On to `Cc1ccccc1[N+](=O)[O-]`, for which the result was inactive.

With `O=C(N[C@H]1CN2CCC1CC2)c1cc2ccoc2cn1`, the result was inactive.

For the compound `CCCCCCCCOC(=O)c1ccccc1C(=O)OCCCCCCCC`, the result was inactive.

For `Cc1cccc(C)c1N`, the compound was classed as inactive.

Turning to `Cc1ccccc1O`, the compound was classed as inactive.

Consider `O=C(NC(=O)c1cc(F)c(F)cc1Cl)Nc1cc(F)ccc1N1CCC(C(=O)O)CC1`, for which the outcome was inactive.

`CCSC(=O)N(CC)C1CCCCC1`: the call was inactive.

On to `C1CC2OC2CC1C1CO1` (stereo not given), for which the outcome was inactive.

Take `c1cc2ccc3cccc4ccc(c1)c2c34`: the call was inactive.

With `C=CC(=O)NCNC(=O)C=C`, the result was inactive.

In the case of `Cc1ccccc1CO[C@@H]1C[C@@]2(C(C)C)CC[C@]1(C)O2`, the call was inactive.

`Nc1ccc(-c2ccc(N)cc2)cc1`: the call was inactive.

With `CN(C)CCO`, the result was inactive.

Take `ClC1=C(Cl)[C@]2(Cl)[C@@H]3[C@@H](Cl)[C@H]4O[C@H]4[C@@H]3C1(Cl)C2(Cl)Cl`: the AC50 is 51.6 µM (active).

In the case of `O=C(O)C(F)(F)C(F)(F)C(F)(F)C(F)(F)C(F)(F)C(F)(F)C(F)(F)C(F)(F)C(F)(F)F`, the AC50 is 98.1 µM (active).

In the case of `CC#Cc1cc(C)nc(Nc2ccccc2)n1`, the outcome was inactive.

Turning to `CCC(C)(CC)c1cc(NC(=O)c2c(OC)cccc2OC)on1`, the result was inactive.

Consider `CCNc1nc(NC(C)C)nc(SC)n1`, for which the call was inactive.

Take `CCOC(=O)C(O)(c1ccc(Cl)cc1)c1ccc(Cl)cc1`: the AC50 was 48.5 µM (active).

For `c1ccc(-c2ccccc2)cc1`, the result was inactive.

For the compound `CC(C)(O)C(=O)Nc1ccc([N+](=O)[O-])c(C(F)(F)F)c1`, the outcome was inactive.

For `Clc1ccc(C(c2ccccc2Cl)C(Cl)(Cl)Cl)cc1` (stereo not given), the AC50 is 50.9 µM (active).

Take `CCCN(CCC)N=O`: the call was inactive.

In the case of `CC(C)(c1ccccc1)c1ccc(O)cc1`, the outcome was inactive.

Turning to `N#Cc1ccc(N(CC(N)=O)CC(F)(F)F)cc1C(F)(F)F`, the outcome was inactive.

For `COS(=O)(=O)OC`, the compound was called inactive.

With `O=C(O)C(F)(F)C(F)(F)C(F)(F)C(F)(F)C(F)(F)C(F)(F)C(F)(F)C(F)(F)F`, the AC50 was 111 µM (active).

For `Clc1ccc(C(Cl)(Cl)Cl)cc1`, the outcome was inactive.

On to `Oc1c(Cl)c(Cl)c(Cl)c(Cl)c1Cl`, for which the call was inactive.

As for `O=S(=O)(O)C(F)(F)C(F)(F)C(F)(F)C(F)(F)C(F)(F)C(F)(F)F`, the call was inactive.

Turning to `C[C@]12CCC(=O)C=C1CC[C@@H]1[C@@H]2CC[C@@]2(C)[C@H]1CC[C@]2(C)O`, the outcome was inactive.

For `CCC(=O)O[C@H]1CC[C@H]2[C@@H]3CCC4=CC(=O)CC[C@]4(C)[C@H]3CC[C@]12C`, the AC50 was 65 µM (active).
